Assay results from PubChem BioAssay (NCATS).
Values joined by “and” are separate entries in the source; they are usually repeats but may differ in a detail not shown here. Equal entries are not always repeated. Records with an inconclusive call do not appear.

assay: qHTS Assay for Lipid Storage Modulators (AID 1519); details: Drosophila S3 cells, BODIPY lipid droplet/cell ratio, laser cytometry; measured here: lipid channel max response; cells loaded with oleic acid
Outline: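 Cells seeded at 5,000 per well were treated with compounds over a concentration series and loaded with oleic acid (400 uM, as added). Lipid droplet fluorescence (488 nm excitation, 500-530 nm channel) was read by laser-scanning cytometry and normalized to 20 uM Triacsin C.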

SMILES	max response
CC(C)c1cccc(C(C)C)c1O	-3.68%
O=C(CCCN1CCC2(CC1)C(=O)NCN2c1ccccc1)c1ccc(F)cc1	-10.3% and 17.9%
O=c1oc2ccccc2c(O)c1Cc1c(O)c2ccccc2oc1=O	-10.4%
COP(=S)(OC)Oc1ccc(SC)c(C)c1	29.4%
O=c1[nH]oc2c1CCNC2	-10.1% and 10.3% and 21.9%
C=C(C)[C@H]1CN[C@H](C(=O)O)[C@H]1CC(=O)O	-9.1%
CC(NC(C)(C)C)C(=O)c1cccc(Cl)c1 (centres undefined)	23.1% and -17.7%
Clc1cccc(SC2CCNCC2)n1	-29.2%
CN1C(=O)CCS(=O)(=O)C1c1ccc(Cl)cc1 (centres undefined)	26.5% and 41.1%
CC(C)(C)NCC(O)c1ccccc1Cl (centres undefined)	8.8% and 40.7%
Cc1ncsc1CCCl	4.95%
C[C@]12CCC(=O)C=C1CC[C@@H]1[C@@H]2CC[C@]2(C)C(=O)CC[C@@H]12	68.1%
COc1ccc2c(c1)C13CCCC[C@@H]1C(C2)N(C)CC3 (some centres undefined)	-9.19%
CCC1(CC)C(=O)C=CNC1=O	-7.28% and 25.2%
Cn1c(=O)c2[nH]cnc2n(C)c1=O	-6.71% and -6.91% and 31.3%
Cc1ccc(C(=O)c2ccc(CC(=O)O)n2C)cc1	-8.93%
COc1cc(OC)c(OC)cc1C=O	28.2%
NC(=O)c1cc([N+](=O)[O-])cc([N+](=O)[O-])c1	7.25%
O=C(O)CCCc1ccc(N(CCCl)CCCl)cc1	-5.54% and 10.7%
c1ccc2c(c1)sc1ccccc12	4.45%
COc1cc(-c2ccc(=O)[nH]n2)ccc1OC(F)F	-17.5%
O=P1(N(CCCl)CCCl)NCCCO1 (centres undefined)	-28.7%
CCCCC/C=C\C/C=C\C/C=C\C/C=C\CCCC(=O)NCC(=O)O	63.6%
CC(C)N(CCC(C(N)=O)(c1ccccc1)c1ccccn1)C(C)C (centres undefined)	33.6% and -11% and -15.7%
